VDR inh: vitamin D3 receptor (human) inhibition; 0.93% of 400,000 active; Potency, µM, for the others: max response, negative = inhibition, actives largely listed as inhibitors; VDR-SRC2-3 peptide fluorescence polarization, 2 h; P11473; further: potency means the concentration at half of the fitted maximal effect; on the % scale 0 is the no-effect control and ±100 the full control effect
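The screen uses fluorescence polarization to detect compounds that interfere with recruitment of the SRC2-3 coactivator peptide to VDR; plates are read after 2 h at room temperature.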
TSHR antagonist: antagonists of human thyroid stimulating hormone receptor; P16473; TSHR-expressing cells, TSH-stimulated cAMP HTRF, 2 h; hits give low values; activity change, negative = inhibition, % at 11.5 µM; 0.2% of 330,000 active; AID 504810;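 active means activity change below a set negative limit, meaning inhibition stronger than a set level, cut at about -70% in these data; inconclusive means activity change between two set negative limits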; further: on the % scale 0 is the no-effect control and ±100 the full control effect
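Antagonism was scored as loss of TSH-driven cAMP in TSHR cells, stimulated with 4nM TSH (EC80) for 2 hours at 37 deg C and detected by homogeneous HTRF competition immunoassay.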
Vif-A3G inh: Vif-A3G binding inhibition; HeLa A3G-eYFP + Vif (tagged APOBEC3G with the HIV-1 protein that degrades it), YFP fluorescence, overnight; AID 602310; 0.076% of 410,000 active; Potency, µM (top dose mostly 46.1 µM), for the others: at the highest dose activity, negative = active, hits mostly inhibitors; further: potency means the concentration at half of the fitted maximal effect; on the % scale 0 is the no-effect control and ±100 the full control effect; nearly all actives have a fitted effect of over 60% in size
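HeLa cells stably expressing Vif and C-terminally eYFP-tagged A3G, seeded overnight at 37 deg C, then exposed to compound by pintool overnight at 37 deg C. Rise in yellow fluorescence (Ex 488/Em 500-530, Acumen) marks blocked Vif-driven A3G degradation.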
Vif-A3F inh: inhibitors of Vif-A3F interaction | 0.2% of 390,000 active | AID 602313 | Potency, µM (doses to about 46.1 µM), inactives show at the highest dose activity, negative = active | HeLa A3F-eYFP + Vif (tagged APOBEC3F with the HIV-1 protein that degrades it), YFP fluorescence increase; further: potency means the concentration at half of the fitted maximal effect; % of control where 0% means no effect; nearly all actives have a fitted effect of over 65% in size
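HeLa cells stably expressing A3F-eYFP plus Vif, plated and incubated overnight at 37 deg C, then exposed to compounds overnight at 37 deg C. Blocked degradation read as raised yellow fluorescence (Ex 488/Em 500-530).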
PLK1 PBD block: PLK1 (human) polo-box domain binding inhibition. Plk1 PBD binding of FITC phosphopeptide, fluorescence polarization. Potency, µM, inactives show max response, negative = inhibition, most hits filed as inhibitors. P53350. 2.8% of 360,000 active; further: potency means the concentration at half of the fitted maximal effect; series mostly up to about 57 µM; on the % scale 0 is the no-effect control and ±100 the full control effect; nearly all actives have a fitted effect of over 65% in size
Target sequence (P53350 whole entry, looked up, the tested form may be a part): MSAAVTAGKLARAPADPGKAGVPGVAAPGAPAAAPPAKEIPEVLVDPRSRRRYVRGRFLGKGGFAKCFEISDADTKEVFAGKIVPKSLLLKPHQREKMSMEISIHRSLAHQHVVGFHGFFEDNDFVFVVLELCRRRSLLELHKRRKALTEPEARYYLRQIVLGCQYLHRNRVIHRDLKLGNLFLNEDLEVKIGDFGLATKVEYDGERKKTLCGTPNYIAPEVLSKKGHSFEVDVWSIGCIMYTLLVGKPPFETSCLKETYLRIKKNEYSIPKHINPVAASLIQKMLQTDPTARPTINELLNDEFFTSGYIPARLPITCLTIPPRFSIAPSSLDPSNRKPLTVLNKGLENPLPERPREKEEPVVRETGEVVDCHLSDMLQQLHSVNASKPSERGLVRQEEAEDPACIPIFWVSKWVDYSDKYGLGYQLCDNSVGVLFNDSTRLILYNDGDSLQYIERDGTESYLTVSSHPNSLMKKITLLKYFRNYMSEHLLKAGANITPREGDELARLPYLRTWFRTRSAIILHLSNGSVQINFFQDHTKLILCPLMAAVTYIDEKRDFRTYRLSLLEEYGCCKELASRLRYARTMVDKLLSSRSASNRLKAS
Active calls of the source: *. The list is not random: actives were taken first. Their share in the collection is about 3.1%. Unless noted, the call rests on the fitted dose curve; in most records, active means well fitted curve in the direction sought with a large enough effect; inconclusive means small, poorly fitted or top-dose-only effect, or another doubt; inactive means no such curve, though single readings can be large; an effect the other way counts as inactive or inconclusive.

`COc1ccc(CN2C(=O)N(c3ccccc3)C(=O)C2c2ccccc2)cc1COc1ccc(NC(C)=O)cc1` (stereo not drawn) gave VDR inh -3.2%.
COc1cc(/C=C2\SC(c3ccc(C)cc3)=NC2=O)ccc1O was read as VDR inh inconclusive, TSHR antagonist -0.9, Vif-A3G inh 0.4%, Vif-A3F inh 12.5% and PLK1 PBD block -23.8%.
For Nc1ncnc2c1nc(Br)n2C1OC2COP(=O)(O)O[C@@H]2C1O (stereo partly drawn) the results were VDR inh 5.3% and TSHR antagonist -5.7.
`COC/C=C/C1=CC2=CC(=O)C(C)(OC(=O)c3ccc(Cl)nc3)C(=O)C2=CO1` (stereo not drawn) gave VDR inh -25.6%.
Screening CSc1nc(=S)c2[nH]c(=S)[nH]c2[nH]1 returned VDR inh inconclusive, TSHR antagonist -5.5, Vif-A3G inh 0.9%, Vif-A3F inh inconclusive and PLK1 PBD block 2.67µM*.
`COc1ccccc1-c1cncnc1Nc1ccc(F)cc1` gave VDR inh -14.5%.
Screening CCCCCC(=O)NNC(=S)NC(=O)c1ccc([N+](=O)[O-])cc1 returned VDR inh inconclusive, TSHR antagonist 2.5, Vif-A3G inh 0.7%, Vif-A3F inh 10.4% and PLK1 PBD block 10.6µM*.
Screening Cn1cnc2c(NCc3ccccc3)nc(Cl)nc21 returned VDR inh 13.6% and Vif-A3G inh -7.7%.
Screening CCOc1ccc(CCNC(=O)CCc2c(C)nc3c(c(C)nn3-c3ccccc3)c2C)cc1OCC returned VDR inh 4.5%, Vif-A3G inh -2.2% and Vif-A3F inh -5.1%.
`COc1ccc(-n2c(=O)c(-c3ccc(Cl)cc3)nc3cnc(N(C)C)nc32)cc1` gave VDR inh 2.9%.
Screening O=C(Nc1cccn(Cc2c(Cl)cccc2Cl)c1=O)C1CC1 returned VDR inh -1.3%, TSHR antagonist -6.8, Vif-A3G inh -11.4%, Vif-A3F inh 8.9% and PLK1 PBD block 26.7µM*.
Screening O=C(Nc1ccc(Br)cc1)N1CCc2ccccc2C1 returned VDR inh 7.4%, TSHR antagonist -14.2, Vif-A3G inh 0.0%, Vif-A3F inh -2.2% and PLK1 PBD block -1.3%.
Screening COC(=O)CCC(=O)OC1(C)C(=O)C2=CN(C3CC3)C(c3ccc(OC)cc3)=CC2=C(Br)C1=O (stereo not drawn) returned VDR inh inconclusive, Vif-A3G inh 3.0%, Vif-A3F inh -3.0% and PLK1 PBD block 26.7µM*.
Screening NC(=S)n1[nH]c(-c2ccc([N+](=O)[O-])cc2)c(N=Nc2cccc([N+](=O)[O-])c2)c1=O returned VDR inh inconclusive, TSHR antagonist inconclusive, Vif-A3G inh -10.0%, Vif-A3F inh -21.0% and PLK1 PBD block 21.2µM*.
For COc1cc(C(=S)N2CCCCC2)ccc1OCC(=O)Nc1ccc(F)cc1 the results were VDR inh -9.0%, TSHR antagonist -14.9, Vif-A3G inh -5.0%, Vif-A3F inh 2.9% and PLK1 PBD block -22.7%.
CC1=CC(=O)OC1Cc1ccc2ccccc2n1 (stereo not drawn) was read as VDR inh -4.2%.
For O=C1CCSc2ccc(Cl)cc2N1Cc1ccccc1 the results were VDR inh -8.2%, TSHR antagonist -4.9, Vif-A3G inh -0.6%, Vif-A3F inh 3.4% and PLK1 PBD block -1.2%.
Screening CN(C(=O)CSc1nnc(Nc2ccccc2)s1)c1c(N)n(Cc2ccccc2)c(=O)[nH]c1=O returned VDR inh -4.1%, TSHR antagonist 7.0, Vif-A3G inh 0.5%, Vif-A3F inh 0.1% and PLK1 PBD block 21.2µM*.
Screening Cc1cc(/C=C2/NC(=O)NC2=O)c(C)n1-c1ccc(C#N)cc1 returned VDR inh inconclusive, TSHR antagonist 8.9, Vif-A3G inh -0.4%, Vif-A3F inh 15.1% and PLK1 PBD block 18.9µM*.
Screening CCOC(=O)c1cccc(NC(=O)C2CCN(S(=O)(=O)c3ccc4c(c3)oc(=O)n4C)CC2)c1 returned VDR inh -26.8%, Vif-A3G inh 3.2% and Vif-A3F inh 0.9%.
Screening CC(=O)Nc1ccc(S(=O)(=O)Nc2nc3ccccc3nc2Sc2nncn2C)cc1 returned VDR inh -10.8%, TSHR antagonist 26.4, Vif-A3G inh -15.6%, Vif-A3F inh 10µM* and PLK1 PBD block inconclusive.
C[n+]1ccc(/C=C/c2ccc([N+](C)(C)C)cc2)c2ccccc21 was read as Vif-A3G inh 4.2%.
COc1ccc(NC(=O)CN2C(=O)CSC(C)C2=O)cc1 (stereo not drawn) was read as VDR inh -29.2%, TSHR antagonist -1.6, Vif-A3G inh -4.7%, Vif-A3F inh 11.5% and PLK1 PBD block 21.2µM*.
`O=C1/C(=C2\C(=O)N(Cc3ccc(F)cc3)c3ccccc32)SC(=S)N1CCS(=O)(=O)O` gave VDR inh inconclusive, TSHR antagonist -2.4, Vif-A3G inh 0.9%, Vif-A3F inh -11.7% and PLK1 PBD block 21.2µM*.
C=CCOn1c(=O)c(-c2cc3ccccc3o2)[n+]([O-])c2ccccc21 was read as VDR inh 2.8%, TSHR antagonist -2.6, Vif-A3G inh -1.2%, Vif-A3F inh -5.5% and PLK1 PBD block 29.9µM*.
COc1ccc(N(C(C)C(=O)NC2CCCCCC2)S(C)(=O)=O)cc1 (stereo not drawn) was read as VDR inh -12.0%, TSHR antagonist 0.7, Vif-A3G inh 1.3%, Vif-A3F inh 3.1% and PLK1 PBD block -26.2%.
`CC(C)C(Cl)=NOC(=O)Nc1ccc(S(N)(=O)=O)cc1` gave VDR inh inconclusive, Vif-A3G inh -7.1%, Vif-A3F inh 3.8% and PLK1 PBD block 8.44µM*.
CN(C)S(=O)(=O)c1cccc(C(=O)Nc2cc(S(=O)(=O)N3CCOCC3)ccc2O)c1 was read as VDR inh -5.5%, TSHR antagonist -16.3, Vif-A3G inh 1.1%, Vif-A3F inh 3.8% and PLK1 PBD block -15.7%.
`CC(C)(C)NC(=S)Nc1ccc(Nc2ccccc2)cc1` gave VDR inh -24.1%, TSHR antagonist 3.7, Vif-A3G inh -6.8%, Vif-A3F inh -6.9% and PLK1 PBD block 29.9µM*.
For N/C(=N\NC(=O)c1cccs1)c1cc2cc(Cl)ccc2oc1=O the results were VDR inh -30.0%, TSHR antagonist -1.6, Vif-A3G inh 2.3%, Vif-A3F inh 3.7% and PLK1 PBD block 23.8µM*.
For CC(=O)Nc1ccn(C2OC(C(COC(C)=O)NC(=O)C(Cc3ccccc3)NC(=O)OC(C)(C)C)C(OC(C)=O)C2OC(C)=O)c(=O)n1 (stereo not drawn) the results were VDR inh 11.6% and Vif-A3G inh -5.4%.
For Cc1ccccc1OCCOC(=O)c1c(-c2ccccc2)noc1C the results were VDR inh 5.3%, TSHR antagonist -3.9, Vif-A3G inh inconclusive, Vif-A3F inh -1.3% and PLK1 PBD block -6.8%.

Screens deposited in PubChem by National Center for Advancing Translational Sciences (NCATS).
